This is a sample that favours compounds with a hit; in the whole collection about 1.4% have one here.
Mtb MbtI inh = blocks the Mycobacterium tuberculosis siderophore enzyme MbtI; P9WFX0; purified MbtI enzyme, fluorescence intensity read-out; inhibition, % (concentration not given with the values); actives 0.89% (n = 100,000); AID 493033; in the data active = inhibition mostly above about 56%, no sharp cut-off; inactive = mostly below about 77%
MenB inh = inhibitors of Mycobacterium tuberculosis MenB enzyme; MenB enzyme assay, absorbance read-out; inhibition, % (no concentration beside the values); AID 540299; actives 0.43% (n = 100,000); in the data active = inhibition above about 21%, passing the limit was not always enough
Target sequence (P9WNP5 whole entry, looked up): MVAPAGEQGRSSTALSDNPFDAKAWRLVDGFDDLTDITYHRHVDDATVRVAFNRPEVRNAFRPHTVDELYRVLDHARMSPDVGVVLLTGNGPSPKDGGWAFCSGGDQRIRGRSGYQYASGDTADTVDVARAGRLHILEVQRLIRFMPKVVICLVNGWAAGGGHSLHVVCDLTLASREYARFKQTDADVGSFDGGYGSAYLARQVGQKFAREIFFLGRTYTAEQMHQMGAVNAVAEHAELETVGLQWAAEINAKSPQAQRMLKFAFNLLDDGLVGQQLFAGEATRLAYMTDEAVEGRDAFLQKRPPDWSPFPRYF
PV pol inh = inhibitors of poliovirus RNA polymerase binding and polymerization; P03300; poliovirus polymerase elongation, fluorescence polarization; hits give low values; AID 588519; % elongation, % (compound at 16.7 µg/mL); actives 0.66% (n = 150,000); in the data active = % elongation below about 90%
* = called active by the depositor; nt = no result given; ! = not active in a repeat.

SMILES | Mtb MbtI inh | MenB inh | PV pol inh
COc1cc2nc(CSc3ccc(Cl)cc3)n(CC#N)c(=O)c2cc1OC | 26 | -18 | 105
O=C(OCCN1CCCCC1)c1ccc2c(c1)OCO2 | 10 | nt | nt
O=C(CSC1=NCCN1)N1CCc2ccccc21 | 4 | nt | 99
FC(F)(F)Oc1ccc(Nc2n[nH]c(=S)s2)cc1 | 15 | -56 | 101
CC(C)(C)c1ccc(-c2n[nH]c(=S)n2N=Cc2ccccn2)cc1 | nt | -68 | 103
CN(C)c1ccc(-c2nc3c4ccccc4c4ccccc4c3n2C)cc1 | 107 | -40 | 103
COc1ccccc1CNC(=O)CSc1ncc2c(n1)-c1cc(Cl)ccc1N(Cc1ccccc1)S2(=O)=O | nt | nt | -5.0*
Cc1cc(NC(=O)CSc2ccccc2)no1 | 4 | 32* | 98
CN1CCN(NC(=O)Cc2ccccc2Cl)CC1 | -15 | 8 | 102
O=c1c2c(-c3cccs3)csc2[nH]c(=S)n1-c1ccccc1 | 99*! | -43 | 83*!
CCOC(=O)c1ccccc1NC(=O)Cn1c(=O)n(Cc2ccccc2)c(=O)c2c(C)c(C)sc21 | nt | nt | 106
C1CCC2(CC1)C1=C(CCCC1)Nc1nnnn12 | 1 | 32* | 100
Cc1cccc(-n2c(-c3ccco3)nc3ccccc3c2=O)c1 | 59* | -5 | 104
CC(C)(C)OC(=O)NCc1ccc(C(=O)O)cc1 | 0 | -27 | 99
CCOC(=O)c1c(NC(=O)c2cc(-c3ccc(OC)cc3)on2)sc(C)c1C | nt | nt | 84*
C/C(=N\NC(=O)C(F)(F)F)c1ccccc1O | 1 | 34* | 103
CCC(=O)Nc1ccc(C(=O)N(CC)C2CCCCC2)cc1 | -4 | -14 | 101
CC1CN(C)CC(C)C1(O)c1ccccc1 (stereo not drawn) | nt | -2 | 109
CC(=O)Nc1ccc(-c2nc(-c3ccco3)c(-c3ccco3)[nH]2)cc1 | 97 | -40 | nt
CNC(=S)N1c2ccccc2CC1C (stereo not drawn) | 18 | 5 | 102
O=C(NC1CCCCC1)c1sc(=S)n2c1[nH]c(=O)c1ccccc12 | 96* | 2 | 98
Cc1cnc(C)c(N(C)C)n1 | 70 | 31* | 57*
S=c1[nH]nc(-c2ccccc2)n1-c1ccccc1 | 3 | -17 | 101
O=C(OCC(=O)N1N=C2/C(=C/c3ccco3)CCCC2C1c1ccco1)c1cccc(S(=O)(=O)N2CCOCC2)c1 (stereo not drawn) | 6 | 6 | 104
CC1(NS(C)(=O)=O)CC=CC1 | 1 | 29* | 102
SMILES | Mtb MbtI inh | MenB inh | PV pol inh
CCn1cc(S(=O)(=O)c2ccccc2)c(=O)c2cc(F)ccc21 | 1 | 14 | 98
S=c1[nH]nc(Cn2nnc3ccccc32)o1 | 2 | -4 | 101
OC(CNCC1COc2ccccc2O1)COC1CCCc2ccccc21 (stereo not drawn) | -11 | -17 | 104
ClCC1CCCO1 (stereo not drawn) | 13 | nt | 101
O=C(O)CSCC(=O)Nc1cccc(O)c1 | 9 | -27 | 100
CCn1c(COc2cccc(C)c2)nnc1SCC(=O)N1C(C)CCCC1C (stereo not drawn) | -5 | 39* | 102
CC(=O)Nc1c(C(=O)c2ccc(F)cc2)oc2ccccc12 | 1 | 64* | 100
CC1=C(c2ccc(Cl)cc2)S(=O)(=O)N=C1N1CCC(C(=O)NCc2ccccc2F)CC1 | nt | nt | 101
CC(C)Cn1c(SCC(=O)c2ccc[nH]2)nnc1-c1ccco1 | 10 | -9 | 104
O=c1n(Cc2cccc(C(F)(F)F)c2)nnn1-c1ccccc1 | -17 | -21 | 102
CC(C)N1CCCc2cc(CN)ccc21 | nt | 29 | 31
CC(C)CC(C(=O)Nc1ccccc1)N1Cc2ccccc2C1=O (stereo not drawn) | -17 | 0 | 100
[O-][n+]1onc(-c2ccccc2)c1-c1ccccc1 | -15 | -33 | 103
Cc1cc(P(=N)(N2CCOCC2)N2CCOCC2)c(C)n1-c1ccc(I)cc1 | -8 | 0 | 100
COC(=O)C(Cc1c[nH]c2ccccc12)NS(=O)(=O)c1ccc(Cl)cc1 (stereo not drawn) | 3 | 6 | 101
O=C(Nc1ccccc1Cl)Nc1ccccc1Cl | nt | -28 | 103
Cc1occc1-c1nnc(SCC(=O)N2CCCC(C)C2)n1CC1CCCO1 (stereo not drawn) | -8 | -4 | 103
Cc1cccc(-c2nnc(SCN3C(=O)c4ccccc4C3=O)n2C)c1 | -11 | 5 | 100
C=CCNC(=S)C(=O)Nc1ccccc1 | nt | -42 | 81*
Cc1cccc(Nc2nc3nonc3nc2Cl)c1 | nt | -15 | 48*
O=C(Nc1nc(CSc2nc3ccccc3s2)cs1)C1CC1 | 53 | -65 | 83*
CCc1nnc(SCC(=O)N(CC)c2ccccc2)c2cc3oc(C)cc3n12 | nt | nt | 111

Screening results (PubChem)
